Measurements from PubChem BioAssay AID1851 (National Center for Advancing Translational Sciences (NCATS), 2009).
Where “and” joins values, the source holds several entries; their conditions need not be identical. Identical values can stand only once. Screen size: about 16,000 compounds; about 5,800 (36%) were called active. Inconclusive results (about 23%) are left out. Calls come from the whole dose curve; as a rule, active = well fitted curve in the direction sought with a large enough effect; inconclusive = small, poorly fitted or top-dose-only effect, or effect the other way; inactive = no such curve, though single readings can be large or run the other way. The list shows a part of the results. More than one record can exist for a structure, and the calls need not agree.

target: Cytochrome P450 2C19 (Homo sapiens) (UniProt P33261); test: Cytochrome panel assay with activity outcomes; details: recombinant CYP, pro-luciferin dealkylation, luminescence, p450-cyp2c19; series mostly up to 57.1 µM; activity, negative = inhibition: at the top concentration
Sequence (P33261 whole entry, looked up): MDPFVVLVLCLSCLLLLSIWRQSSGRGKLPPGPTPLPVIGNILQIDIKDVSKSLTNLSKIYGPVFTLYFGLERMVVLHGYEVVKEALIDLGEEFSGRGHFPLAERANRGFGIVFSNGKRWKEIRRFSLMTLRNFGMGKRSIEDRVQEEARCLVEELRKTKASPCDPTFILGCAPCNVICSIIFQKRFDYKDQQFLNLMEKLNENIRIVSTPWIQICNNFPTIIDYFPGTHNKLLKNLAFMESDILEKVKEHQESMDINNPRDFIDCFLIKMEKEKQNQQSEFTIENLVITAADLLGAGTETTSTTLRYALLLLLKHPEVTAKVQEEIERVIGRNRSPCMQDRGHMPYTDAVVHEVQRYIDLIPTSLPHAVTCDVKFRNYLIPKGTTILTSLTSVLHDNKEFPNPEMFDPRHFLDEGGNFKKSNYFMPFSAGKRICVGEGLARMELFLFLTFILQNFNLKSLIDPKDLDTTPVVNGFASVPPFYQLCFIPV
% is set by controls: 0 for no effect and ±100 for the full control effect.

Structure (SMILES) | activity, negative = inhibition | AC50
FC(F)(F)c1ccccc1-c1ccc2ncnc(NC3CC3)c2c1 | – | 2 µM (active)
COC(=O)CSc1cc(C(F)(F)F)nc(-c2ccccn2)n1 | -4.93% (inactive) | –
N#Cc1cccc(-c2nccc(NCc3ccccc3)n2)c1 | – | 10 µM (active)
CCOC(=O)c1c(NC(=O)Cn2cc([N+](=O)[O-])cn2)sc2c1CCC2 | – | 2 µM (active)
CN1CCN(c2ncc3nc(-c4ccccc4)c(=O)n(CCc4ccccc4)c3n2)CC1 | -31.9% (inactive) | –
O=C(CN1CCN(c2ccc(Cl)cc2)CC1)Nc1ccc(F)c(F)c1 | – | 7.94 µM (active)
Cc1ccccc1NC(=O)Cn1cnc2c1c(=O)n(C)c(=O)n2C | -34.6% (inactive) | –
CCOC(=O)CSCC(NC(=O)OC(C)(C)C)C(=O)OCC (stereo not given) | – | 10 µM (active)
CCOC(=O)CCN1C(=O)[C@H]2[C@H]3[C@H](O)[C@H](O)C/C(=N/OC[C@@H](O)COCc4ccco4)[C@@H]3CC[C@@H]2C1=O | 40.5% [at 11.4 µM] (inactive) | –
O=c1c(-c2ccccc2)nc2cnc(N3CCOCC3)nc2n1C[C@H]1CCCO1 | -4.21% (inactive) | –
COc1cccc([C@H]2Oc3ccc(OC)cc3/C(=N\O[C@@H]3O[C@H](COC(C)=O)[C@H](OC(C)=O)[C@H](OC(C)=O)[C@H]3OC(C)=O)[C@@H]2O)c1 | 14.8% [at 11.4 µM] (inactive) | –
CN1CCN(CCCBr)CC1 | 39.1% [at 11.4 µM] (inactive) | –
N#Cc1ccc(CN2CCC3(CC2)CCN(C(=O)c2cc(C(F)(F)F)cc(C(F)(F)F)c2)CC3)cc1 | -15% (inactive) | –
O=C(Nc1cccn(Cc2ccc(F)cc2)c1=O)NC1CCCCC1 | – | 10 µM (active)
C#CCCCO/N=C1/C[C@@H](O)[C@@H](O)[C@@H]2[C@@H]3C(=O)N(CC)C(=O)[C@H]3CC[C@@H]12 | -28.6% [at 11.4 µM] (inactive) | –
COc1ccc(C(=O)NCC(c2ccc(F)cc2)N2CCOCC2)cc1S(=O)(=O)N1CCCC1 (stereo not given) | – | 6.31 µM (active)
Cc1ccc(S(=O)(=O)/C(C#N)=C/c2c(N3CC(C)OC(C)C3)nc3ccccn3c2=O)cc1 (stereo not given) | – | 14.1 µM (active)
COc1ccc(-c2nc3cnc(N4CCNCC4)nc3n(Cc3cccs3)c2=O)cc1 | -34.1% (inactive) | –
CC(=O)OC[C@@H]1O[C@H](CCO/N=C(\C)CCC(=O)OC[C@@H]2O[C@H](C#Cc3ccccc3)C=C[C@@H]2Oc2ccc(C)cc2)C=C[C@@H]1OC(C)=O | -44.9% [at 11.4 µM] (inactive) | –
Cc1ccc(NCC(=O)N/N=C\c2ccc([N+](=O)[O-])o2)cc1 | – | 8.91 µM (active)
COCCNc1cc(-c2ccccc2CN(C)C)ncn1 | 26.2% (inactive) | –
CCc1ccc(OCC(=O)NC(=S)Nc2ccc(F)cc2)c(Br)c1 | – | 8.91 µM (active)
O=S1(=O)C=C(N2CCOCC2)c2ccccc21 | -30.9% (inactive) | –

Structure (SMILES) | activity, negative = inhibition | AC50
C#CCn1c(=O)c2c(ncn2C)n(C)c1=O | -7.88% (inactive) | –
O=C(O)CCC(=O)c1ccc(Cl)cc1 | 22.7% [at 11.4 µM] (inactive) | –
Nc1ccccc1C#Cc1ccccc1 | – | 10 µM (active) and 5.01 µM (active)
COc1ccccc1CN1CCC2(CC1)CCN(C(=O)c1ccco1)CC2 | -17.8% (inactive) | –
CCN1CCCC1CNC(=O)CCNC(=O)c1cc(OC)c(OC)c(OC)c1 (stereo not given) | 1.37% (inactive) | –
CN(C)c1ncnc2ccc(-c3cccnc3)cc12 | -21.3% (inactive) | –
Nc1ncnc2c1ncn2[C@@H]1O[C@@H](C(=O)NC2CC2)[C@H](O)[C@@H]1O | 29.7% (inactive) | –
N=C1C(c2nc(-c3ccc(F)cc3)cs2)=C(O)CN1CCCN1CCOCC1 | – | 25.1 µM (active)
CC(=O)N1CCC2(CC1)CN(C(=O)Nc1cccc(C#N)c1)C2 | 7.13% (inactive) | –
Cc1ccc(Cc2cnc(NC(=O)c3cccs3)s2)cc1 | – | 8.91 µM (active)
CCOc1ccccc1Oc1coc2cc(OC)ccc2c1=O | – | 2.82 µM (active)
NCC[C@H](N)C(=O)O | -4.53% [at 11.4 µM] (inactive) | –
NC1=C2NC=N[C@@H]2N(C/C=C\c2ccccc2)C=N1 | 7.43% [at 11.4 µM] (inactive) | –
Cc1ccc(-c2csc(C(C#N)=C3CCCC3)n2)cc1 | – | 2.24 µM (active)
Cn1cccc1C(=O)N1CCC2(CCCN(Cc3ccccc3)C2)CC1 | -28% (inactive) | –
C=CCn1c(NCc2ccccc2)nc2ccccc21 | – | 3.16 µM (active)
CCn1cc(C(=O)O)c(=O)c2cnc(N3CCNCC3)nc21 | 32.6% [at 25.6 µM] (inactive) | –
COc1ccc(O)c(/C=N/NC(=O)CSc2nnc(C)n2-c2ccccc2)c1 | -22.6% (inactive) | –
CC(C)Oc1ccc2c(=O)c3cc(C(=O)O)ccc3oc2c1 | -30.5% (inactive) | –
COc1ccc(-n2c(C)nn(C)c2=O)cc1 | 14.2% (inactive) | –
c1ccc(-c2ccccn2)nc1 | -25.4% (inactive) | –
O=c1ccc(-c2ccccc2)n[nH]1 | 13.5% [at 11.4 µM] (inactive) | –
CC(=O)Nc1ccc(N2CCCCC2)c(C(=O)Nc2cccc(C)c2)c1 | – | 20 µM (active)

Structure (SMILES) | activity, negative = inhibition | AC50
Fc1ccc(-c2cn3cc(C(F)(F)F)cc(Cl)c3n2)cc1 | – | 10 µM (active)
COc1ccc2cc3cc(C(=O)NCc4ccc5c(c4)OCO5)oc3nc2c1 | – | 10 µM (active)
O=C(c1ccncc1)N1CCC2(CCCN(C(c3ccccc3)c3ccccc3)C2)CC1 | – | 10 µM (active)
Cc1nc(SCC(=O)Nc2c(C)n(C)n(-c3ccccc3)c2=O)nc(C)c1C | -7.06% (inactive) | –
Cc1ccc(NC(=O)c2c(C(F)(F)F)nn(C)c2SCc2cccc(C(F)(F)F)c2)cc1C | – | 0.562 µM (active)
Cc1nn2c3c(cnc2c1-c1ccccc1)C(=O)CC(c1ccccc1)C3 (stereo not given) | – | 7.08 µM (active)
O=C(NCCN1CCN(Cc2ccccc2)CC1)C1CC(=O)N(C2CCCC2)C1 (stereo not given) | -9.63% (inactive) | –
C[C@H](C(=O)c1ccncc1)c1ccccn1 | -37.2% [at 11.4 µM] (inactive) | –
COC(=O)[C@]1(C)CCC(c2ccc(C)cc2)=C(CC(=O)O)C1 | 11.9% [at 11.4 µM] (inactive) | –
CC(=O)NCCNc1cc(-c2ccccc2C(F)(F)F)ncn1 | 26.9% (inactive) | –
O=C(CCc1nc(-c2ccccc2)no1)NCCc1ccccc1 | – | 5.01 µM (active)
CN1CCN(c2ccc([N+](=O)[O-])cc2NC(=O)c2ccccc2Cl)CC1 | -22% (inactive) | –
O=C(O)Cc1cc(Cl)ccc1O | 42.6% [at 11.4 µM] (inactive) | –
C=CCSc1ccsc1C(=O)O | -21.7% (inactive) | –
CN1CCN(C2=Cc3ccccc3Oc3ccc(Cl)cc32)CC1 | – | 3.98 µM (active)
CCOC(=O)c1c(NC(=O)CCc2ccc(CC)o2)sc(C)c1C | – | 5.62 µM (active)
CC[C@H]1CN(C)[C@H]2Cc3c([nH]c4ccccc34)C(=O)C[C@H]1[C@H]2C(=O)OC | 22.2% [at 11.4 µM] (inactive) | –
COc1ccc(NCc2nnc(SCc3ccccc3)n2-c2ccc(OC)cc2)cc1 | – | 3.98 µM (active)
CC(C)Cc1nc(N2CCN(C(=O)c3ccccc3)CC2)c(C#N)c2c1CCC2 | – | 2.51 µM (active)
Cc1ccc(S(=O)(=O)N=Nc2c(O)[nH]c3cc(O)c(C(=O)O)cc23)cc1 | 38.4% [at 11.4 µM] (inactive) | –
CN(C)CC(CN(C)C)c1ccccn1 | 4.36% [at 11.4 µM] (inactive) | –
Cc1[nH]c(N)nc(=S)c1CCCNc1ccccc1 | – | 2 µM (active)
Cc1cc(Br)ccc1NC(=O)CCSc1ccccc1 | – | 1.26 µM (active)

Structure (SMILES) | activity, negative = inhibition | AC50
OCC1CCCN(Cc2ccc(-c3ccccc3)cc2)C1 (stereo not given) | 8.82% (inactive) | –
N#C[C@H]1CN[C@H](N)N[C@@H]1N | 14.3% [at 11.4 µM] (inactive) | –
COc1ccccc1C(=O)NC(=S)N1CCCc2ccccc21 | – | 2 µM (active)
O=C(NNC(=O)C1CC(c2cccnc2)=NO1)Nc1cccc(F)c1 (stereo not given) | 34.3% (inactive) | –
Nc1nc(-c2ccc3ccccc3c2)cc(-c2cc(-c3ccc4ccccc4c3)nc(N)n2)n1 | 10.1% [at 11.4 µM] (inactive) | –
COCc1nnc(NC(=O)CCN2C(=O)c3ccccc3C2=O)s1 | – | inactive
CCOC(=O)c1c(C)c(C(=O)NCCN2CCOCC2)c(C)n1CC | -10% (inactive) | –
CC(C)CO/N=C1/C[C@@H](O)[C@@H](O)[C@@H]2[C@@H]3C(=O)N(Cc4ccc5c(c4)OCO5)C(=O)[C@H]3CC[C@H]12 | – | 3.98 µM (active)
CN(C)c1ccc(-c2nccc(NCc3cccs3)n2)cc1 | – | 15.8 µM (active)
O=C(CSc1nc2ccccc2o1)NC(=O)NCc1ccccc1 | – | 3.55 µM (active)
Cc1cccc(C)c1NC(=O)C[N+](C)(C)C | – | inactive and 15.8 µM (active)
CC(=O)OC[C@@H]1O[C@@H](O/N=C2/C[C@@H](O)[C@@H](O)[C@@H]3[C@@H]4C(=O)N(C(C)(C)C)C(=O)[C@H]4CC[C@@H]23)[C@H](OC(C)=O)[C@H](OC(C)=O)[C@@H]1OC(C)=O | 11.3% [at 11.4 µM] (inactive) | –
Cc1ccc(-c2ccc(/C=N/NC(=S)Nc3ccccc3)o2)cc1[N+](=O)[O-] | – | 7.94 µM (active)
COc1ccc(-c2cc(C(=O)Nc3nc4c(C)cccc4s3)c3ccccc3n2)cc1OC | – | 2.51 µM (active)
O=C(COc1ccccc1Cl)NC(=S)Nc1cccc(NC(=O)c2ccccc2Cl)c1 | – | 0.631 µM (active)
S=C(NCc1ccccn1)Nc1cccc(Cl)c1 | – | 3.55 µM (active)
O=C(O)c1cc(=O)cc(C(=O)O)[nH]1 | 14.5% (inactive) | –
CCNc1ncc2nc(-c3cccc(C#N)c3)c(=O)n(C)c2n1 | 3.41% (inactive) | –
Cc1ccc(S(=O)(=O)N(CC(=O)N/N=C/c2ccc(F)cc2)c2cccc3cccnc23)cc1 | – | 1.12 µM (active)
CC(C)CNC(=O)c1ccc(COc2ccc(Cl)cc2Cl)o1 | – | 10 µM (active)
CCCS(=O)(=O)N1CCCC(C(=O)NCCN(C)Cc2ccccc2)C1 (stereo not given) | -12.9% (inactive) | –
